# PubChem BioAssay (NCI)
# This is part of a sample that, as a whole, favours compounds with a hit. Of some 83,000 tested, about 20% had one in any assay.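 Step 1: grow cells in 96-well plates. Step 2: add test compound at a single concentration. Step 3: incubate 48 h. Step 4: record percent growth.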 Unmarked numbers belong to inactive results. Activity calls are given as the source filed them. How the source made its calls: active means growth percent below 10; inactive means the rest.
# Columns and labels:
# Test in all cases: NCI-60 one-dose screen, 48 h (100 = growth as untreated, 0 = no growth, -100 = all killed)
# Settings in all cases: 10 µM unless noted
# NCI-H23 lung = test system: NCI-H23 lung
# NCI-H226 lung = test system: NCI-H226 lung
# NCI-H322M lung = test system: NCI-H322M lung
# HOP-62 NSCLC = test system: HOP-62 NSCLC
# NCI-H460 lung = test system: NCI-H460 lung
# HOP-92 NSCLC = test system: HOP-92 NSCLC
# A549/ATCC NSCLC = test system: A549/ATCC NSCLC
# 786-0 renal = test system: 786-0 renal
# COLO 205 colon = test system: COLO 205 colon
# DU-145 prostate = test system: DU-145 prostate
# K-562 leukemia = test system: K-562 leukemia
# MALME-3M melanoma = test system: MALME-3M melanoma
# MDA-MB-231 breast = test system: MDA-MB-231 breast
# RXF 393 renal = test system: RXF 393 renal
# SF-268 CNS = test system: SF-268 CNS
# SF-295 CNS = test system: SF-295 CNS
# SF-539 CNS = test system: SF-539 CNS
# UACC-257 melanoma = test system: UACC-257 melanoma
# M14 melanoma = test system: M14 melanoma
# NCI-H522 lung = test system: NCI-H522 lung
SMILES,growth (NCI-H23 lung) [%],growth (NCI-H226 lung) [%],growth (NCI-H322M lung) [%],growth (HOP-62 NSCLC) [%],growth (NCI-H460 lung) [%],growth (HOP-92 NSCLC) [%],growth (A549/ATCC NSCLC) [%],growth (786-0 renal) [%],growth (COLO 205 colon) [%],growth (DU-145 prostate) [%],growth (K-562 leukemia) [%],growth (MALME-3M melanoma),growth (MDA-MB-231 breast) [%],growth (RXF 393 renal),growth (SF-268 CNS) [%],growth (SF-295 CNS) [%],growth (SF-539 CNS) [%],growth (UACC-257 melanoma),growth (M14 melanoma) [%],growth (NCI-H522 lung) [%]
COc1ccc(-c2nnc(SCC(=O)Nc3ccc(C(=O)/C=C/c4ccc(OC)c(OC)c4)cc3)o2)cc1,91.9,86.2,94.6,73.6,95.1,81.3,77.7,106,102,93.7,61.7,100%,96.6,104%,98.2,96.5,96,73.7%,105,
CCCCn1c(-c2cccc(OC)c2)nc2cc(OC)c(OC)cc2c1=O,87.3,92.8,197,45.7,115,83.1,11.3,,117,93.4,77.9,252%,89.2,,95.4,99.5,108,-16.6% (active),107,92.4
O=C(c1cc(-c2ccc(Cl)cc2)nc2ccccc12)N1N=C(c2ccccc2)CC1c1cc(-c2ccccc2)nn1-c1ccccc1 (stereo not drawn),72.5,84.1,59.8,74,48.6,85,80,90,84.9,82.7,63.9,86.1%,93.3,,62.4,64.8,82.1,95.1%,65.1,
Nc1ncnc2c1ncn2C1OC(COC(c2ccccc2)(c2ccccc2)c2ccccc2)C(O)C1O (stereo not drawn),89.8,92.1,96.5,95.2,25.9,86.6,94.3,99.1,99.4,73,82.3,95.5%,84.5,,100,48.1,103,108%,101,
C=C1C(=O)O[C@H]2[C@H]1CC/C(C(=O)NCCOCCOCC(=O)Nc1ccc(OC)c(C(N)=O)c1O)=C\CC[C@@]1(C)O[C@@H]21,97.7,80.7,94.2,91.8,106,92.5,84.4,94.3,73.7,101,82.6,86.9%,100,59.6%,89.4,104,90.7,69.4%,99.3,
COc1ccc2c(c1)OC(N(C(C)=O)C(C)=O)=C(C#N)C2c1ccc(F)cc1 (stereo not drawn),50.9,75.2,48.8,39.2,15.8,63.4,45.1,28.9,30.2,37.9,10.2,62.5%,53.1,-2.33% (active),54.1,18.3,13.9,63%,20.5,
NC(=O)C1=C[C@H]2[C@H]3C=C[C@@]2(O)C(=O)O[C@@H]3O1,67,47.6,93.8,,99.2,40.7,80.7,61.4,38.8,45.9,61.8,4.54% (active),61.5,8.42% (active),58.2,88.5,65.6,28.9%,32,63.3
CNC(=O)NN,98.2,103,103,,105,82.5,98.9,107,94.5,103,109,93.7%,108,108%,111,99.6,97,100%,98.1,104
CCOC(=O)c1noc2c1CCc1cn(Cc3cc(OC)cc(OC)c3)cc1-2,97.6,101,102,,109,104,103,101,115,104,102,107%,117,113%,96.8,95.3,98.8,101%,101,46.5
